# Source: PubChem BioAssay
# ATG4B inh: inhibitors of human ATG4B cysteine protease | AID 504462 | Q9Y4P1 | 0.51% of 340,000 active | inhibition, % at 8.33 µM | ATG4B cleavage of LC3-PLA2, NBD-HPC fluorescence, 1 h
# Target sequence (Q9Y4P1 whole entry, looked up): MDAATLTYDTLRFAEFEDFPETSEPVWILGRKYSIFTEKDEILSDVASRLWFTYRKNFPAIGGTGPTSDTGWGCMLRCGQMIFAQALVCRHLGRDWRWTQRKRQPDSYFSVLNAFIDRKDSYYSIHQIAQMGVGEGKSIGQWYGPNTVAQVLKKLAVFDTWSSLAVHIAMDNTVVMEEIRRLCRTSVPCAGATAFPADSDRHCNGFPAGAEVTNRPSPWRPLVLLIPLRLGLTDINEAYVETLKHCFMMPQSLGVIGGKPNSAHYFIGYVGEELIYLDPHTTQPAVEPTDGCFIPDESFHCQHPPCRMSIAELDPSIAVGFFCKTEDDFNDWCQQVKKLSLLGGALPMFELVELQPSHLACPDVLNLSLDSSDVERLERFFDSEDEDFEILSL
# Neddylation inh: inhibitors of human cullin neddylation; 0.58% of 360,000 active; inhibition, % at 25 µM; TR-FRET cullin neddylation, biochemical; P61081+Q13564; AID 651699; in the data active = inhibition above about 36%
# Rin1 Abl inh: human Rin1-Abl interaction inhibition; P00519+Q13671; TR-FRET Rin1/Abl binding, biochemical; inhibition, % at 7.35 µM; 0.4% of 360,000 active; AID 588664; in the data active = inhibition above about 5%, passing the limit was not always enough
# SUMO1-SIM PPI: modulators of human SUMO1-mediated protein-protein interactions | P63165 | inhibition, % at 20 µM | 0.33% of 360,000 active | SUMO1 binding to a labelled peptide, TR-FRET, 1 h | AID 602429; in the data active = inhibition above about 37%
# Target sequence (P63165 whole entry, looked up): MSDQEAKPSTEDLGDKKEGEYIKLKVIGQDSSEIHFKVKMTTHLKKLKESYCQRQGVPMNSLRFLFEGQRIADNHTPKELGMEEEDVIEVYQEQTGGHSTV
# Neddyl conf: confirmation of human cullin neddylation inhibitors; shares compounds with Neddylation inh; TR-FRET cullin neddylation biochemical assay; calls only at 25 µM; 13% of 1,800 active; AID 652217;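 note: neddylation substrate is the cullin 1 ring ligase complex with SKP2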
# * marks the source's active call; other numbers are inactive results; i = inactive; . = no result given; + = active, no number. Most compounds without a hit are left out; they make up all but 1.7% or so of the library. Cut-off read from the data, not from the text of the source, unless noted: active = inhibition above about 40%; inactive = the rest.
SMILES,ATG4B inh,Neddylation inh,Rin1 Abl inh,SUMO1-SIM PPI,Neddyl conf
O=C(Nc1ccc(CN2CCOCC2)cc1)c1cccc(-c2cc3ccccc3oc2=O)c1,-30,7,-8,-27,.
CC1(C)CSC(C)(C)C(=O)N1,2,-1,2,1,.
Nc1ncnc2c1ncn2[C@@H]1O[C@H](C(=O)N2CCN(Cc3ccccn3)CC2)[C@@H](O)[C@H]1O,.,2,4,0,.
CN1/C(=C/C=C(C#N)C#N)C=Cc2ccccc21,1,i,-6,57*,.
CCOc1ccc2[nH]c(=O)c(CN(Cc3ccco3)C(CC)c3nnnn3Cc3ccccc3)cc2c1 (centres undefined),-6,41*,-3,-8,i
COC(=O)[C@H](CC(C)C)NS(=O)(=O)c1ccc(F)cc1Br,.,0,3,-2,.
Cc1c(C)c2cc(Cl)c(OCc3nn[nH]n3)cc2oc1=O,-1,47*,-4,2,i
CCN=C1S/C(=C/c2ccc(-c3ccc(Cl)cc3C(=O)O)o2)C(=O)N1CC,10,34,1,-2,.
CC1C=CCC2C(=O)N(c3cccc(C(=O)NCCc4ccccc4)c3)C(=O)C12 (centres undefined),-4,11,-1,-4,.
O=C1C=CC(c2c[nH]c3ccccc23)CC1 (centres undefined),.,2,.,-2,.
CCN1CCN(C(CCc2ccccc2)C(=O)NC2CCCCC2)CC1 (centres undefined),.,3,1,1,.
CC(C)=C[C@H]1C[C@H](C)[C@H]2CC[C@H](C)c3c(O)c(O[C@H]4OC[C@H](O)[C@@H](O)[C@@H]4O)c(C)c1c32,.,1,1,2,.
Cc1cccc(-n2ncc3c(NC(C)C)ncnc32)c1,-3,39*,2,5,i
CCOC1=C2[C@@H](CN(S(=O)(=O)c3ccc(C)cc3)[C@H]2c2ccccc2)[C@H]2C(=O)N(Cc3ccccc3)C(=O)[C@H]2C1,.,-18,5,0,.
COc1cc(OC)cc(C(=O)NCC(=O)OCC(=O)/C=C2/N(C)c3ccccc3C2(C)C)c1,-13,52*,3,1,i
CCNC(=O)C1(C)CCN(C(=O)c2ccc(C#N)cc2)C1 (centres undefined),.,3,1,3,.
COc1ccc(-c2cn3c(C)c(C(=O)N4CCc5ccccc5C4)sc3n2)cc1,34,-7,-1,5,.
CC1CCN(C(=S)NC(=O)c2ccccc2)CC1,-1,-3,1,-5,.
Cc1cc(=O)oc2cc(NC(=O)CN3C(=O)NC(C)(c4ccccc4)C3=O)ccc12 (centres undefined),-9,58*,2,-3,+
COc1ccc(-c2ccc(C(=O)NC3CCCCC3)c3occc23)c(C)c1,.,40*,-2,-3,i
C#CCOCCOCCOCCNc1nc(N2CCN(C(=O)CCCCCCCCCCNC(=O)[C@H](CO)n3cc(CCCSC)nn3)CC2)nc(N2CCN(C(=O)CCCCCCCCCCNC(=O)[C@H](CCCN=C(N)N)n3cc(C[C@@H](C)CC)nn3)CC2)n1,72*,-3,10,90*,.
CCCN1CCN(C(=O)C2CCN(c3nnc(C)c4c(C)n(-c5ccc(C)cc5)nc34)CC2)CC1,-1,33,-1,-18,.
COc1ccc(OC)c(NC=C2C(=O)OC3(CCCCC3)OC2=O)c1,-22,52*,-4,-4,i
CC(NC(=O)C(C)N1c2cccc3cccc(c23)S1(=O)=O)c1ccccc1 (centres undefined),-3,42*,1,-11,i
COC(=O)c1ccc(/C=C2\CCn3c2nc2cc(C(=O)O)ccc2c3=O)cc1,-5,55*,-2,-17,+
SMILES,ATG4B inh,Neddylation inh,Rin1 Abl inh,SUMO1-SIM PPI,Neddyl conf
CN(Cc1ccccc1)C(=O)c1ccc(Cc2cn(C)c3ccccc23)nc1,.,-3,2,-3,.
N#C/C(=C/c1cn(-c2ccccc2)nc1-c1cccc(S(=O)(=O)N2CCOCC2)c1)C(=O)NCc1ccco1,-1,41*,0,2,i
COc1cccc2cc(-c3cn4cccc(C)c4n3)c(=O)oc12,-5,42*,0,-10,i
CC1CCCC(NC(=O)c2cccc(S(=O)(=O)N3CCOCC3)c2)C1C (centres undefined),.,5,-7,-2,.
O=C1NC(Cc2ccc(O)cc2)c2nc3cc(F)c(F)cc3c(=O)n2-c2ncccc21 (centres undefined),.,2,-4,4,.
c1cn2c(Nc3ccc4c(c3)OCCO4)c(-c3ccc(N4CCOCC4)cc3)nc2cn1,-2,38*,1,-13,i
O=C1C(Cl)=C(N2CCC(C(=O)O)CC2)C(=O)c2ccccc21,-6,-33,-4,23,.
CCc1cc(=O)oc2c(C)c(OCC(=O)N3CCC(C(=O)O)CC3)ccc12,8,43*,0,6,+
CCCCN(CC)CCCNC(=O)c1cc2c(-c3ccc(OC)c(OC)c3)nn(C)c2s1,-14,53*,-1,8,i
CCCCCCCCN1C(=O)[C@H](CC(=O)NCCc2ccccc2OC)C[C@@]2(C(=O)OC)CCCCC=C12,.,6,.,4,.
O=C1CS/C(=N\N=C\c2ccco2)N1c1ccccc1,0,42*,-6,-4,i
CC(C)(C)c1cc(NC(=O)COC(=O)c2nccnc2N)n(-c2ccccc2)n1,-3,.,2,-5,.
COC(=O)C1C(O)=C(C=Nc2ccccc2)C(=O)CC1(C)C (centres undefined),-12,7,-1,0,.
COc1cc2c(cc1OC)C(Cc1ccccc1[N+](=O)[O-])=NCC2,4,-8,2,-11,.
COCCCNC(=S)N(CCCO)Cc1cc2cc3c(cc2[nH]c1=O)OCO3,8,43*,3,3,i
COC(=O)c1cc2ccccc2c(-c2c(OC)c(C(=O)OC)cc3ccccc23)c1OC,-19,41*,3,-7,i
O=c1[nH]c2ccccc2nc1-c1ccccc1,11,50*,-4,-21,+
S=C(NCc1ccccc1)Nc1ccc(Cl)cc1,27,4,3,1,.
Cc1ccn2c(NC3CCCC3)c(-c3ccccn3)nc2c1,7,38*,-4,-3,.
CCOC(=O)[C@@H]1[C@H]2COc3cc(OC)ccc3[C@H]2N2C(=O)N(c3ccc(C(F)(F)F)cc3)C(=O)[C@]12C,-6,-10,3,-2,.
COCCCn1cc(CN2CC(N3CCSCC3)CS2(=O)=O)nn1 (centres undefined),.,-5,.,-3,.
Nc1nc2n(n1)C(c1ccccc1)CC(c1ccc(F)cc1)N2 (centres undefined),-6,9,1,8,.
